Assays:
Experiment in all cases: log2 ratio of Biotin-Ahx-Ub-VS probe labelling (fragment/DMSO); higher = less target engagement (more negative = stronger competition), active = hit call of the paper (q ≤ 0.05, log2 ratio ≤ -1)
Details in all cases: compound concentration: 200 uM; treatment time: 3 h
USP19 = biological target: T1, USP19 (UniProt O94966)
T1 sequence (whole entry): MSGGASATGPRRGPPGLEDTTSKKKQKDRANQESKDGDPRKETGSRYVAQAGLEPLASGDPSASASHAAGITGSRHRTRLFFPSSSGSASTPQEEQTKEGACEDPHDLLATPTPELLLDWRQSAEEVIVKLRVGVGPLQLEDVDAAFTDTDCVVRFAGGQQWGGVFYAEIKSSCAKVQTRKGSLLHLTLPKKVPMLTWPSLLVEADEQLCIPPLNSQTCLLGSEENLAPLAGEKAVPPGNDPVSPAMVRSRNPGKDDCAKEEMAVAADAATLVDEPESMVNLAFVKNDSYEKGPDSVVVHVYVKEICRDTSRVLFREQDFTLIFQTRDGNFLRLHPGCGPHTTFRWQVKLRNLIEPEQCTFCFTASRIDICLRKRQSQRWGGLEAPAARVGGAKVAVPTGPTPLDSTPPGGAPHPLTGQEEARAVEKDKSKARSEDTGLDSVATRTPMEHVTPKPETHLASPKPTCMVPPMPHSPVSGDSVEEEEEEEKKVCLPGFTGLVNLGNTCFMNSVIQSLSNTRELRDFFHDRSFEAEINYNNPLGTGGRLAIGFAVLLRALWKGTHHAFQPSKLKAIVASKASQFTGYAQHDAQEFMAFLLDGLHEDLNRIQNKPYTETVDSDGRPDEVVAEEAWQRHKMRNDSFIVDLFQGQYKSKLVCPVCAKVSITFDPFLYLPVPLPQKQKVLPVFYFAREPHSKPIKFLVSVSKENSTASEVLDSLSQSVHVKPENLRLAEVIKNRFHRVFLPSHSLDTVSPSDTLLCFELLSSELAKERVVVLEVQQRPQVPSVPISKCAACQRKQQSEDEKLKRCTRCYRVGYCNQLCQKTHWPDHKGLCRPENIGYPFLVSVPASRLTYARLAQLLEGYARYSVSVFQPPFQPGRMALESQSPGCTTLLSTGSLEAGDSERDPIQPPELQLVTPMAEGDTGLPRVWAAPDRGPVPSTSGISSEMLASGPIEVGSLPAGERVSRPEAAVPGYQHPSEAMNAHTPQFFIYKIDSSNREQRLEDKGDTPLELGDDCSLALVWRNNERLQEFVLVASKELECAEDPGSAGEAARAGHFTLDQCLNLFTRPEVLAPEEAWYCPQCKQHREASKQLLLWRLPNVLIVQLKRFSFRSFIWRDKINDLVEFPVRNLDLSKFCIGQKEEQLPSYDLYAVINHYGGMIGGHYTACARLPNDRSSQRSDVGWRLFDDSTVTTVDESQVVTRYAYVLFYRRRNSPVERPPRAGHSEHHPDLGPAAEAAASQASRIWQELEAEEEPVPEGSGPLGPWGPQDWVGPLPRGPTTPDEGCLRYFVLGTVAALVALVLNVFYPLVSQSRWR
Summary of the method: (§1)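 Global-median-normalised Spectronaut label-free quantities were compared by unpaired t-test, and values are average log2 ratios of fragment over vehicle. Only proteins with ≥2 unique peptides were used. HEK293T lysate (495 µg per sample) was treated in triplicate with fragment at 200 µM or vehicle for 3 h and then with Biotin-Ahx-Ub-VS at 0.5 µM final for 1 h. Labelled DUBs were then NeutrAvidin-enriched, digested with LysC and trypsin, and run by diaPASEF LC-MS/MS.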

USP22 = biological target: T2, USP22 (UniProt Q9UPT9)
T2 sequence (whole entry): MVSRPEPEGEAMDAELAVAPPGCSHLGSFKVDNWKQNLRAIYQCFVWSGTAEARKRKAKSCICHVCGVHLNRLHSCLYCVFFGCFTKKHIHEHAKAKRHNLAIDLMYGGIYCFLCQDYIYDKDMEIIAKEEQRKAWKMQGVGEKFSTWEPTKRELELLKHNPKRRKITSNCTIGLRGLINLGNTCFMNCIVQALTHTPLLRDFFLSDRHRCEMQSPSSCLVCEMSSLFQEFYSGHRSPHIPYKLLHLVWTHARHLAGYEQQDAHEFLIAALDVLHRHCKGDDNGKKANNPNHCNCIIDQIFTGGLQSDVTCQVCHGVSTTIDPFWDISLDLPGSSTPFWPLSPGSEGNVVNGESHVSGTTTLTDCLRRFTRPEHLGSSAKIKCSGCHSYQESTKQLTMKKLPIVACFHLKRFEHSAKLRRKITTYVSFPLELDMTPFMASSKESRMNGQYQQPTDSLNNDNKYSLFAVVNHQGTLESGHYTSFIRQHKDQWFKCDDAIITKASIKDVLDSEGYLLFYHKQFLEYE
Summary of the method: as §1

USP24 = USP24 (UniProt Q9UPU5)
USP24, sequence (Q9UPU5 whole entry): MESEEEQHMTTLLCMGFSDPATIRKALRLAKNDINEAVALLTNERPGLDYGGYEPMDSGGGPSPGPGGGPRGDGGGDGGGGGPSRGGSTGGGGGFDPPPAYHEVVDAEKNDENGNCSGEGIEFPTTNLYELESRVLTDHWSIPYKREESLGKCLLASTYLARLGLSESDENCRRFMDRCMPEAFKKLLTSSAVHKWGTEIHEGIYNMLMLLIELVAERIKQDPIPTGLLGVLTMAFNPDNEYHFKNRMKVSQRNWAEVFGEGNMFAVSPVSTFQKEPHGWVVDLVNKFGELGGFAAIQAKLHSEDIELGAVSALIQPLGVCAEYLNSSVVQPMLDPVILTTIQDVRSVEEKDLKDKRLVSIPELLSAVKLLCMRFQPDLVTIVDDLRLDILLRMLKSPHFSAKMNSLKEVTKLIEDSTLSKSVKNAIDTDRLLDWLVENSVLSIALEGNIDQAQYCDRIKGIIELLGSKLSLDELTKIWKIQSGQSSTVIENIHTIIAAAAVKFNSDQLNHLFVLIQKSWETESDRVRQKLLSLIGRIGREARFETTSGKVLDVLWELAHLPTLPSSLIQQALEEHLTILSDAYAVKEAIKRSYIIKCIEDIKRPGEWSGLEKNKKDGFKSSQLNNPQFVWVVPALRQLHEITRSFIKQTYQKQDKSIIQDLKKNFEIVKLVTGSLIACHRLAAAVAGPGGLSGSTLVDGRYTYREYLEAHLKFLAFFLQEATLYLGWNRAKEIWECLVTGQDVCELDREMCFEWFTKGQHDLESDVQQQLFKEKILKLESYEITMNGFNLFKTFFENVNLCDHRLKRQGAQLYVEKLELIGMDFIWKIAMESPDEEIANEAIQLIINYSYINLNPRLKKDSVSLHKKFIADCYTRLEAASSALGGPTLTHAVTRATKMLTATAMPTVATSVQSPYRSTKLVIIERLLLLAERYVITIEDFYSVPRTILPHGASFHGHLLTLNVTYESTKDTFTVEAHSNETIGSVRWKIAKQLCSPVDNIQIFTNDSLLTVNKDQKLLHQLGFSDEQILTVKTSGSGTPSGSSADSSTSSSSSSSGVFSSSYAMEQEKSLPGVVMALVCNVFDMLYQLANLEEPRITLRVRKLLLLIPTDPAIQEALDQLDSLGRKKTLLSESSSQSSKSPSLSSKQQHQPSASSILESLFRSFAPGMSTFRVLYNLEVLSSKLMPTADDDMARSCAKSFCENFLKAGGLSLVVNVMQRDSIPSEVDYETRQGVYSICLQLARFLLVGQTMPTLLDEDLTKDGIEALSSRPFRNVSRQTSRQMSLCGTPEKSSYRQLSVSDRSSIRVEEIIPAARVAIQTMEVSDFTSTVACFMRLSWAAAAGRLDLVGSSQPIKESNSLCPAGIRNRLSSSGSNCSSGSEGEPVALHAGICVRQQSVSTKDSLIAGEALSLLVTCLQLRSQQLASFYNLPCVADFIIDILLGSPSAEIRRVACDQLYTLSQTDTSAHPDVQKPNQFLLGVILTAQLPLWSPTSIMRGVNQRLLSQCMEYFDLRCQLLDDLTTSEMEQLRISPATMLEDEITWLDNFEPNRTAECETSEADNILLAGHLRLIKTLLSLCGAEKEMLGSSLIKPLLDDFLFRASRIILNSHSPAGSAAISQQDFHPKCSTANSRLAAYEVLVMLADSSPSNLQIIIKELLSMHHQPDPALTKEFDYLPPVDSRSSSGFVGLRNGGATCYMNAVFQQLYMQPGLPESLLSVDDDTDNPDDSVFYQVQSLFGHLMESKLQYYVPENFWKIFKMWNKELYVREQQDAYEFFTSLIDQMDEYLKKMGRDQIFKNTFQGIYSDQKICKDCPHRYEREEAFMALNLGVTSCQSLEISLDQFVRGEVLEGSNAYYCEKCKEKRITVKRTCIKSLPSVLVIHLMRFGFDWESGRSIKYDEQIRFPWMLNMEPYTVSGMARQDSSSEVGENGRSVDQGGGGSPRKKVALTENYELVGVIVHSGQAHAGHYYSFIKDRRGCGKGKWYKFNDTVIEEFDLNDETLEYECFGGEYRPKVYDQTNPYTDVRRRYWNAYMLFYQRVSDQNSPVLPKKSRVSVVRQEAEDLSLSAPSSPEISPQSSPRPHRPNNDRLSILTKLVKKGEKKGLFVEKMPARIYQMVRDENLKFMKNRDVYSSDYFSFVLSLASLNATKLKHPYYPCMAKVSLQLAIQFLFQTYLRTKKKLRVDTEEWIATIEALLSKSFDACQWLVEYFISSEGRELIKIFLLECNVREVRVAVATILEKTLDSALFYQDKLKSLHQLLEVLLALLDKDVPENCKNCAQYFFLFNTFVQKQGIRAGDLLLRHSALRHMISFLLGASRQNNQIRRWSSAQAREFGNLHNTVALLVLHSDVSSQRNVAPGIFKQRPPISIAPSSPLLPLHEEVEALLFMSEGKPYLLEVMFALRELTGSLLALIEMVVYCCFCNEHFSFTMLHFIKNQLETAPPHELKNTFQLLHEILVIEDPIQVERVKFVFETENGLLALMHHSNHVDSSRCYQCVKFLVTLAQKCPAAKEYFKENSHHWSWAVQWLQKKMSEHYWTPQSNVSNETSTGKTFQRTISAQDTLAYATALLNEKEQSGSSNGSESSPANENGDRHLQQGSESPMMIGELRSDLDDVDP
Summary of the method: as §1

USP25 = biological target: T3, USP25 (UniProt Q9UHP3)
T3 sequence (whole entry): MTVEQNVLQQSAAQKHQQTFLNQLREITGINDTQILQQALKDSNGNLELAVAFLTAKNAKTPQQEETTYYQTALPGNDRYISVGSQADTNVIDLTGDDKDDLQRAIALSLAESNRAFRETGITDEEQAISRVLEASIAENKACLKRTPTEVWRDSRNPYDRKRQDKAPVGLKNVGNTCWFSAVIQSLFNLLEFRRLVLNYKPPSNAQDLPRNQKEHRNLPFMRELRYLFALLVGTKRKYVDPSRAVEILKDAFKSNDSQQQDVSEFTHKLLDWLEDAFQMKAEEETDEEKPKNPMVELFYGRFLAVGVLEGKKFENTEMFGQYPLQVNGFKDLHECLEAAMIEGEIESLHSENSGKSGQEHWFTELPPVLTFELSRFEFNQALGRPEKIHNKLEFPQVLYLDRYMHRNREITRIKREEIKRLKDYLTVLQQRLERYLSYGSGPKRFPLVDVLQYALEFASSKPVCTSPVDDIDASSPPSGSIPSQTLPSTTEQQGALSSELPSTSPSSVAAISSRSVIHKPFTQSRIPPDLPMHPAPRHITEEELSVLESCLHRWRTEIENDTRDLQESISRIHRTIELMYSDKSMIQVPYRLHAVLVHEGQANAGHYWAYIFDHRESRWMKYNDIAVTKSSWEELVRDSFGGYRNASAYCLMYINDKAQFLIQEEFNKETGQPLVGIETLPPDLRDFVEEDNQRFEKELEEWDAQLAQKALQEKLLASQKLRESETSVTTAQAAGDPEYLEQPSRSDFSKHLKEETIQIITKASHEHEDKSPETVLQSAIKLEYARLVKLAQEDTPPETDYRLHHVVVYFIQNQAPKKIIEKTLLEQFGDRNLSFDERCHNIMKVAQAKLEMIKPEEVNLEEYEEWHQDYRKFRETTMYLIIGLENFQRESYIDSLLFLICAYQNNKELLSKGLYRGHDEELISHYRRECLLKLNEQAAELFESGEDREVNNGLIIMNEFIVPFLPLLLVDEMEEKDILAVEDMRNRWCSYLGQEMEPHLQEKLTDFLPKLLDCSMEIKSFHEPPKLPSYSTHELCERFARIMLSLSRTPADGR
Summary of the method: as §1

USP28 = biological target: T4, USP28 (UniProt Q96RU2)
T4 sequence (whole entry): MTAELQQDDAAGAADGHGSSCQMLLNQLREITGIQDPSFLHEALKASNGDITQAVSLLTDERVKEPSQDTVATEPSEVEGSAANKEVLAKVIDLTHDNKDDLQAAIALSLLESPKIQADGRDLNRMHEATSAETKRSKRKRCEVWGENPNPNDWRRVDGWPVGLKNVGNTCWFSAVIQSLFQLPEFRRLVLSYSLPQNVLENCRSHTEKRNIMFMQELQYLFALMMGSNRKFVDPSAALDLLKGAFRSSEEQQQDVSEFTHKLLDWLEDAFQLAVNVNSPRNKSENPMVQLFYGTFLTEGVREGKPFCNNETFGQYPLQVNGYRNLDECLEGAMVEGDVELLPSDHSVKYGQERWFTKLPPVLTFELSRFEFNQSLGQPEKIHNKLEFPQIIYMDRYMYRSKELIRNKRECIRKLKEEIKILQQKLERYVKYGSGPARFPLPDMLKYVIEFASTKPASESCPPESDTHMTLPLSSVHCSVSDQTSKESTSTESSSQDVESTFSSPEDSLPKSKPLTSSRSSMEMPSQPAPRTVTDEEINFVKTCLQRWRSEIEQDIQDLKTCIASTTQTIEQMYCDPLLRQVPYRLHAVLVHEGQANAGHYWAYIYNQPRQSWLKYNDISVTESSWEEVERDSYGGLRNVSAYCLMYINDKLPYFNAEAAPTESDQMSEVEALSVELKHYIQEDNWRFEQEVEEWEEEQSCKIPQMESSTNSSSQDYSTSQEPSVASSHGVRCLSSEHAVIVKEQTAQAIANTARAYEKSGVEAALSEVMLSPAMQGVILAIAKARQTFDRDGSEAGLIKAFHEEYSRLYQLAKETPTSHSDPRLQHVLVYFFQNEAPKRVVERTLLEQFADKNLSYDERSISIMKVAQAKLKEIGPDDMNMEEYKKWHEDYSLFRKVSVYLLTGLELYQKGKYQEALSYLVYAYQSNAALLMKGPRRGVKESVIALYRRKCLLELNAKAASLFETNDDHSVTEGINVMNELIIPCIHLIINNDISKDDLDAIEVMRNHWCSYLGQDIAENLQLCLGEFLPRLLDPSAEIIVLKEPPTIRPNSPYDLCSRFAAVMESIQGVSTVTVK
Summary of the method: as §1

Measured: log2 ratio of Biotin-Ahx-Ub-VS probe labelling

COCC1C=CCCN1C(=O)CCl (stereo not given)
inactive: USP19 -0.24 | USP22 -0.0428 | USP24 -0.137 | USP25 -0.32 | USP28 -0.342
